From PubChem BioAssay (Tox21)
“And” between values parts separate entries of the source, which are not always exact repeats. Identical values can stand only once. Records with an inconclusive call do not appear. The source made the active and inactive calls. The call rests on the fitted dose curve; in most records, active means well fitted curve in the direction sought with a large enough effect in the repeat runs; inconclusive means weak or mixed curves; inactive means no such curve, though single readings can be large; an effect the other way counts as inactive or inconclusive.

Columns and labels:
[1] = A CellTox Green Cytotoxicity Assay to monitor cytotoxicity in HEK293 cells - 40 hour (AID 1224871); further: nearly all actives have a fitted effect of over 45% in size
Procedure, shortened: (§1)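 Tox21 screen in HEK293: membrane-impermeant cyanine dye fluoresces on binding dead-cell DNA; compound pinned 5 h post-seeding, plates held at 37 C, signal read repeatedly through 40 h.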

[2] = qHTS RealTime-Glo MT Cell Viability Assay in HEK293 cells - 16 hour (AID 1224872); further: top concentration of the series differs between compounds; nearly all actives have a fitted effect of over 50% in size
Procedure, shortened: (§2)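 Homogeneous bioluminescent viability format in HEK293 cells (600 cells/well). Following 5 h at 37 C/5% CO2, 23 nL compound was pintooled; the signal was measured repeatedly during 40 h incubation.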

[3] = qHTS RealTime-Glo MT Cell Viability Assay in HepG2 cells - 8 hour (AID 1224873); further: nearly all actives have a fitted effect of over 55% in size
Procedure, shortened: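 Real-time viability: cells seeded at 600 per well together with NanoLuc and cell-permeant prosubstrate, compounds added after 5 h incubation. Luminescence tracked at 0, 8, 16, 24, 32 and 40 h of exposure.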

[4] = qHTS RealTime-Glo MT Cell Viability Assay in HEK293 cells - 40 hour (AID 1224874); details: RealTime-Glo luminescence; max response: stronger effect = lower value; further: nearly all actives have a fitted effect of over 50% in size
Procedure, shortened: (§3)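 HEK293 + NanoLuc + prosubstrate, 600 cells/well; 5 h, 37 C/5% CO2; compound 23 nL in DMSO by pintool; 37 C; luminescence read at 0, 8, 16, 24, 32 and 40 h time points.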

[5] = A CellTox Green Cytotoxicity Assay to monitor cytotoxicity in HEK293 cells - 24 hour (AID 1224875); further: series mostly up to about 77 µM; nearly all actives have a fitted effect of over 45% in size
Procedure, shortened: as §1

[6] = A CellTox Green Cytotoxicity Assay to monitor cytotoxicity in HepG2 cells - 16 hour (AID 1224876); further: nearly all actives have a fitted effect of over 45% in size
Procedure, shortened: (§4)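 Measurements at 0, 8, 16, 24, 32 and 40 h of treatment captured CellTox Green fluorescence in HepG2 cells that had been co-plated with reagent and preincubated 5 h at 37 C/5% CO2.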

[7] = qHTS RealTime-Glo MT Cell Viability Assay in HepG2 cells - 32 hour (AID 1224877); further: nearly all actives have a fitted effect of over 55% in size
Procedure, shortened: (§5)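 Cell number in HepG2 cultures estimated from NanoLuc luminescence generated by metabolic reduction of a prosubstrate by living cells. The homogeneous, nonlytic format allowed repeated reads at 0, 8, 16, 24, 32 and 40 h of compound exposure.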

[8] = A CellTox Green Cytotoxicity Assay to monitor cytotoxicity in HepG2 cells - 24 hour (AID 1224878); further: nearly all actives have a fitted effect of over 45% in size
Procedure, shortened: as §4

[9] = A CellTox Green Cytotoxicity Assay to monitor cytotoxicity in HepG2 cells - 40 hour (AID 1224879); further: nearly all actives have a fitted effect of over 40% in size
Procedure, shortened: as §4

[10] = qHTS RealTime-Glo MT Cell Viability Assay in HEK293 cells - 0 hour (AID 1224880)
Procedure, shortened: as §3

[11] = A CellTox Green Cytotoxicity Assay to monitor cytotoxicity in HEK293 cells - 32 hour (AID 1224881); further: nearly all actives have a fitted effect of over 40% in size
Procedure, shortened: as §1

[12] = A CellTox Green Cytotoxicity Assay to monitor cytotoxicity in HepG2 cells - 0 hour (AID 1224882); further: nearly all actives have a fitted effect of over 35% in size
Procedure, shortened: as §4

[13] = A CellTox Green Cytotoxicity Assay to monitor cytotoxicity in HepG2 cells - 32 hour (AID 1224883); further: nearly all actives have a fitted effect of over 50% in size
Procedure, shortened: as §4

[14] = A CellTox Green Cytotoxicity Assay to monitor cytotoxicity in HEK293 cells - 8 hour (AID 1224884); further: nearly all actives have a fitted effect of over 35% in size
Procedure, shortened: as §1

[15] = qHTS RealTime-Glo MT Cell Viability Assay in HepG2 cells - 16 hour (AID 1224885); further: nearly all actives have a fitted effect of over 50% in size
Procedure, shortened: as §5

[16] = qHTS RealTime-Glo MT Cell Viability Assay in HEK293 cells - 24 hour (AID 1224886)
Procedure, shortened: as §2

[17] = qHTS RealTime-Glo MT Cell Viability Assay in HEK293 cells - 8 hour (AID 1224887)
Procedure, shortened: as §3

[18] = A CellTox Green Cytotoxicity Assay to monitor cytotoxicity in HEK293 cells - 16 hour (AID 1224888); further: nearly all actives have a fitted effect of over 35% in size
Procedure, shortened: as §1

[19] = qHTS RealTime-Glo MT Cell Viability Assay in HepG2 cells - 0 hour (AID 1224889); further: nearly all actives have a fitted effect of over 50% in size
Procedure, shortened: as §5

[20] = A CellTox Green Cytotoxicity Assay to monitor cytotoxicity in HepG2 cells - 8 hour (AID 1224890); further: nearly all actives have a fitted effect of over 45% in size
Procedure, shortened: as §4
On the % scale 0 is the no-effect control and ±100 the full control effect.

O=C(O)CS
inactive: Potency [1] | Potency [2] | outcome [3] | max response [4] 1.63% and 9.97% and 1.26% | Potency [5] | Potency [6] | Potency [7] | Potency [8] | Potency [9] | Potency [10] | Potency [11] | Potency [12] | Potency [13] | Potency [14] | Potency [15] | Potency [16] | Potency [17] | Potency [18] | Potency [19] | Potency [20]

NC(N)=O
inactive: Potency [1] | Potency [2] | outcome [3] | max response [4] 7.94% and 4.18% and 0.0917% | Potency [5] | Potency [6] | Potency [7] | Potency [8] | Potency [9] | Potency [10] | Potency [11] | Potency [12] | Potency [13] | Potency [14] | Potency [15] | Potency [16] | Potency [19] | Potency [20]

CCC1(c2ccccc2)C(=O)NCNC1=O
inactive: Potency [1] | Potency [2] | outcome [3] | max response [4] -6.46% and 0.966% and 0.298% | Potency [5] | Potency [6] | Potency [7] | Potency [8] | Potency [9] | Potency [10] | Potency [11] | Potency [12] | Potency [13] | Potency [14] | Potency [15] | Potency [16] | Potency [17] | Potency [18] | Potency [19] | Potency [20]

NC(=O)NC1NC(=O)NC1=O (stereo not given)
inactive: Potency [1] | Potency [2] | outcome [3] | max response [4] 4.83% and -16.4% and 0.282% | Potency [5] | Potency [6] | Potency [7] | Potency [8] | Potency [9] | Potency [10] | Potency [11] | Potency [12] | Potency [13] | Potency [14] | Potency [15] | Potency [16] | Potency [18] | Potency [19] | Potency [20]

Cc1noc(NS(=O)(=O)c2ccc(N)cc2)c1C
inactive: Potency [1] | Potency [2] | outcome [3] | max response [4] 3.99% and 6.51% and 6.27% | Potency [5] | Potency [6] | Potency [7] | Potency [8] | Potency [9] | Potency [10] | Potency [11] | Potency [12] | Potency [13] | Potency [14] | Potency [15] | Potency [16] | Potency [18] | Potency [19] | Potency [20]

Cc1ccc(S(=O)(=O)NC(=O)NN2CCCCCC2)cc1
inactive: Potency [1] | Potency [2] | outcome [3] | max response [4] 3.5% and 3.12% and 7.81% | Potency [5] | Potency [6] | Potency [7] | Potency [8] | Potency [9] | Potency [10] | Potency [11] | Potency [12] | Potency [13] | Potency [14] | Potency [15] | Potency [16] | Potency [18] | Potency [19] | Potency [20]
